Shown are actives, neighbours in structure and some others; about 3.6% of the full set was active somewhere.
Nrf2 activator: activators of Nrf2 (ARE) signaling; AREc32 ARE-luciferase reporter (MCF7-derived line), luminescence, 24 h; Potency, µM (highest dose often 46.1 µM), without a hit: at the highest dose activation, most hits filed as activators; AID 624171; 0.31% of 410,000 active; further: % of control where 0% means no effect; nearly all actives have a fitted effect of over 65% in size
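For detection, Steady-Glo was added and plates sat 30 min at RT; before that, AREc32_Fluc cells grown overnight in OPTI-MEM/5% FBS had been treated with 23 nL compound for 24 hr at 37 deg C.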
A549 viability: counter-screen for Nrf2 inhibitors: cytotoxicity in A549 cells | 0.16% of 390,000 active | Potency, µM (doses to about 46 µM), for inactives: at the top dose activity change, negative = cytotoxicity, most hits filed as inhibitors | A549 ARE-Fluc cells, CellTiter-Fluor viability, 18-24 h; further: on the % scale 0 is the no-effect control and ±100 the full control effect
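Cytotoxicity counterscreen: CellTiter-Fluor fluorescence was measured in A549 ARE_Fluc cells after 18-24 h of compound exposure in a concentration series. The subsequent BugLite luminescent read reports ARE-luciferase activity.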
HepG2 viability: kills HepG2 cells in TGF-b inhibitor counter-screen | 0.76% of 410,000 active | HepG2 CAGA-GFP viability, ATP luminescence, 18 h | Potency, µM (highest dose often 46.1 µM), for inactives: at the highest dose activity change, negative = cytotoxicity, most hits filed as cytotoxic
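HepG2 CAGA-GFP cells (1000/well, DMEM with 1% FBS) received compound, then TGF-beta at 500 pg/mL final, and were incubated 18 hours at 37 degrees C. Viability was read by CellTiter-Glo luminescence. Media-only wells were set as complete cell-killing and DMSO as no toxicity.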
TGFb SMAD3 inh: blocks TGF-b signaling; Potency, µM (titrated, usually from 46.1 µM), inactives show top-dose activity, negative = inhibition, actives largely listed as inhibitors; HepG2 CAGA-GFP TGF-b/SMAD3 reporter, GFP fluorescence, 18 h; TGF-beta stimulated, 500 pg/mL final; AID 588855; 1.2% of 410,000 active; further: on the % scale 0 is the no-effect control and ±100 the full control effect; nearly all actives have a fitted effect of over 65% in size
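HEPG2 CAGA-GFP reporter cells (1000/well, DMEM with 1% FBS) received compounds, then recombinant TGF-beta at 500 pg/mL final for 18 hours at 37 degrees C. Per-cell GFP summed per well was normalised to unstimulated and stimulated DMSO controls before curve fitting.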
Nrf2 block: Nrf2 pathway inhibition. A549 ARE-Fluc reporter, luciferase luminescence, 18-24 h. Potency, µM (highest dose often 46 µM), inactives show at the highest dose activity change, negative = inhibition, hits mostly inhibitors. 2.1% of 360,000 active. AID 504444; further: on the % scale 0 is the no-effect control and ±100 the full control effect; nearly all actives have a fitted effect of over 60% in size
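Cells were seeded and rested 2 h, then exposed to compounds for 18-24 h. CellTiter-Fluor was read first as a viability measure. BugLite was added 15 min before the final luminescent read of ARE-luciferase activity in A549 cells.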
Starred values were filed as active, the others as inactive; ? = inconclusive; . = not tested or not shown; ! = not active in a repeat; [ ] = remark or other dose. The call rests on the fitted dose curve; in most records, active means well fitted curve in the direction sought with a large enough effect; inconclusive means small, poorly fitted or top-dose-only effect, or another doubt; inactive means no such curve, though single readings can be large; an effect the other way counts as inactive or inconclusive. Potency means the concentration at half of the fitted maximal effect.

SMILES | Nrf2 activator | A549 viability | HepG2 viability | TGFb SMAD3 inh | Nrf2 block
O=c1[nH]nc(SCCS(=O)(=O)c2ccc(F)cc2)n1-c1ccccc1 | 12.6µM* | -6.5% | -1.9% | -3.4% | -27.3%
O=C(c1ccccc1)c1ccc2nc(-c3ccc(NC(=O)c4ccccc4Br)cc3)[nH]c2c1 | 0.2% | -6.6% | -4.0% | -10.4% | ?
Cc1nn(C)cc1C(C)NC(=O)c1cc(COc2cccc3cnccc23)on1 (configuration not stated) | -0.5% | -7.5% | -22.4% | 11.6% | 10.3µM*
CCS(=O)(=O)Nc1ccc(Cc2ccc(NS(=O)(=O)CC)cc2)cc1 | -0.6% | -15.8% | -31.8% | -1.8% | .
CC(=O)c1c(C)nn(CC(O)COc2ccc3c(c2)CCC3)c1C (configuration not stated) | -0.4% | 1.7% | -46.9% | -2.9% | 9.2µM*
O=C(Nc1ccn(CCCNC2CCN(Cc3ccccc3)CC2)c(=O)n1)OCc1ccccc1 | -1.5% | . | 6.31µM* | -1.1% | .
CC(C)(C)NC(=O)C1CN(S(=O)(=O)c2ccccc2)CCN1S(=O)(=O)c1ccccc1 (configuration not stated) | -0.6% | -0.2% | -0.4% | -44.6% | 0.2%
O=C(NCc1nc(-c2ccc(C(F)(F)F)cc2)no1)Nc1ccc(OC(F)(F)F)cc1 | -0.7% | ? | -90.1% | 11.2µM* | ?
CC(=O)c1c(C)[nH]c(C(=O)OCC(=O)N2CCN(S(=O)(=O)c3ccc(C)cc3)CC2)c1C | -0.1% | -4.2% | -10.0% | -0.9% | 16.4µM*
O=c1cc2oc3cc(O)c(O)cc3c(-c3ccccc3[N+](=O)[O-])c-2cc1O | -0.4% | 5.17µM* | -15.2% | -24.4% | 3.26µM*
O=c1[nH]nc(N/N=C/c2ccccc2OC(F)F)c(=O)[nH]1 | 20.9% | -0.2% | -12.9% | -5.8% | -9.7%
CCCCN(CCCNC(=S)NCCCc1cnc[nH]1)c1ccc(Br)cn1 | 4.9% | 2.4% | -41.1% | ? | 1.9%
Nc1cc(S(=O)(=O)Nc2ccccc2Cl)ccc1N1CCOCC1 | 0.8% | -10.9% | -29.5% | -27.9% | ?
CCN(CC)S(=O)(=O)c1cc([N+](=O)[O-])ccc1NNC(=O)Nc1ccc(Cl)c(Cl)c1 | 2.6% | ? | -2.5% | 7.08µM* | ?
Cc1ccc(-c2[nH]ncc2/C=N/n2c(COc3ccccc3)nc3ccccc3c2=O)cc1 | 9.6% | -6.2% | 14.1µM* | 10µM* | ?
Cc1ccc(-c2cc(C(=O)N/N=C/C(Br)=C/c3ccccc3)n[nH]2)o1 | 20µM* | -1.2% | 2.1% | -17.7% | ?
CCOC(=O)N1CCN(CC(O)COc2ccccc2C(C)C)CC1 (configuration not stated) | 0.3% | 1.5% | -16.9% | -4.7% | .
Cc1ccc(NC2=C(Cl)C(=O)OC2OC(=O)c2ccccc2)c(C)c1 (configuration not stated) | ? | -1.5% | 4.2% | -0.1% | 3.3%
CC#C[C@]1(O)CC[C@H]2[C@@H]3CCC4=CC(=O)CCC4=C3[C@@H](c3ccc(N(C)C)cc3)C[C@@]21C | -0.4% | -18.8% | -23.1% | 0.1% | 23.1µM*
COc1ccc(/C=C(/C#N)c2nc(-c3ccc(Br)cc3)cs2)cc1 | 5.4% | -11.6% | 4.7% | 22.0% | ?
O=[N+]([O-])c1ccc(O/N=[N+](\[O-])N2CCN(c3ccccc3)CC2)c([N+](=O)[O-])c1 | . | . | -25.0% | 11.2µM* | .
CCOC(=O)C1=C(N)Oc2cc(O)ccc2C1c1cccnc1 (configuration not stated) | 0.3% | -10.8% | -18.8% | -0.6% | ?
Cc1ccc(-c2nc(N)n(C(=O)c3cccnc3)n2)cc1 | -0.9% | -14.8% | -0.8% | ? | 1.2%
Cc1ccccc1OCc1nc2ccccc2c(=O)n1/N=C/c1cn[nH]c1-c1ccccc1 | 3.3% | ? | -44.1% | ? | ?
CCN1CCc2c(C#N)c(N3CCCCC3)nc(NCc3ccccc3)c2C1 | 10.6% | -1.7% | 12.6µM* | 22.4µM* | ?
SMILES | Nrf2 activator | A549 viability | HepG2 viability | TGFb SMAD3 inh | Nrf2 block
O=C(NC(NC(=S)Nc1cc(Cl)ccc1Cl)C(Cl)(Cl)Cl)c1ccco1 (configuration not stated) | 2.9% | -1.9% | -29.1% | 15.8µM* | -17.1%
COc1ccc(NC(=O)CSCC(=O)N2c3ccccc3CCc3ccccc32)cc1 | 2.6% | 15.8% | -24.0% | ? | -18.9%
COc1ccc(/C=C/c2cc[n+](C)c3ccccc23)cc1OC | . | . | -8.3% | 34.1% | .
Cc1csc(NC(=O)C(C)Oc2ccc(Br)cc2)n1 (configuration not stated) | 0.0% | 0.9% | -30.3% | -24.1% | -4.0%
O=[N+]([O-])c1ccc(/C=N/n2c(COc3ccccc3)n[nH]c2=S)cc1 | 3.1% | -7.3% | -16.6% | 0.4% | ?
COc1ccc(CNC(=O)c2sc3nc4c(c(C(F)(F)F)c3c2N)CCC4)cc1OC | -0.7% | 0.3% | -12.1% | ? | 23.1µM*
COc1ccc(NC(=O)C(=O)NCC(c2ccco2)N2CCc3ccccc3C2)cc1OC (configuration not stated) | -0.3% | -12.5% | -23.3% | 2.51µM* | ?
N#C/C(=C\c1ccc(O)c([N+](=O)[O-])c1)c1nc2ccccc2s1 | 8.1% | 14.6µM* | -31.8% | 12.6µM* | ?
O=C(Nc1ccc(F)cc1)c1ccc(-n2cncn2)c([N+](=O)[O-])c1 | 3.0% | -5.8% | 10.0% | 1.5% | 23.1µM*
C/C(CC1CC2=C(CC1(C)C)C(C)(C)CCC2)=N\NC(N)=S (configuration not stated) | 7.6% | ? | 11.2µM* | 7.94µM* | ?
Cc1c(NC(=O)c2cc3ccccc3c(=O)s2)c(=O)n(-c2ccccc2)n1C | 0.2% | -3.6% | 10.4% | -1.1% | 8.6%
COc1cc(-c2nnc3sc(C4CCCCC4)nn23)cc(OC)c1OC | -0.1% | -0.2% | -51.4% | ? | 13µM*
Nc1nnc(SCC(=O)c2ccc3ccccc3c2)s1 | 5.3% | -3.1% | -22.3% | -0.1% | ?
COc1ccc(COc2cc(-c3cccc(OC)c3)nc3ccc(NC(C)=O)cc23)cc1 | 2.6% | 1.6% | -6.5% | 3.1% | ?
CCOC(=O)N1CCN(c2c(N3CCN(c4cccc(C)c4C)CC3)c(=O)c2=O)CC1 | -1.1% | 4.8% | 0.6% | 7.9% | -0.8%
CC(C)(C)NS(=O)(=O)c1ccc(N2C(=O)c3ccccc3C2=O)cc1 | 0.4% | -9.7% | -11.9% | -11.3% | 0.6%
O=C(CCCN1C(=O)/C(=C\c2cccc(Br)c2)SC1=S)Nc1cccnc1 | 10µM* | ? | -34.6% | 11.2µM* | ?
O=C(c1cc([N+](=O)[O-])ccc1N1CCN(S(=O)(=O)c2ccc(Cl)c(Cl)c2)CC1)N1CCOCC1 | 0.2% | ? | -7.8% | -17.6% | ?
Cc1csc(SC(C)C(=O)Nc2ccc(Cl)cn2)n1 (configuration not stated) | -0.8% | 17.1% | 8.6% | -3.6% | -6.8%
c1ccc(CNc2nc(NCCOc3ccccc3)c3sccc3n2)cc1 | 0.6% | . | 11.2µM* | ? | .

Bioassay records deposited in PubChem BioAssay by National Center for Advancing Translational Sciences (NCATS).
